# Assay outcomes deposited in PubChem BioAssay by National Center for Advancing Translational Sciences (NCATS).
# HPGD inh: blocks human HPGD enzyme activity | P15428 | purified HPGD, NADH fluorescence kinetic, PGE2 substrate | Potency, µM, for the others: top-dose activity change, negative = inhibition, most hits filed as inhibitors | 150,000 compounds, 4.3% hits; also: potency is read from the fitted curve at half-maximal effect
# Target sequence (P15428 whole entry, looked up): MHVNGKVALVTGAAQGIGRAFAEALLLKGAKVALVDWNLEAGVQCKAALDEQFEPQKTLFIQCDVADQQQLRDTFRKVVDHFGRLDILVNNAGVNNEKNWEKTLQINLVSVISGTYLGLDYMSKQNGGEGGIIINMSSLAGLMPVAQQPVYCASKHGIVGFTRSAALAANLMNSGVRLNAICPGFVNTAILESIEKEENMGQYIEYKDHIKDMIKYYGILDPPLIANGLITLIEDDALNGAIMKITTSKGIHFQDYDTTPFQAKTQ
#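 NADH formation kinetics: reaction with 30 uM PGE2 and 1 mM NAD+ (final), 20 nM enzyme, Tris-HCl pH 8 with Tween 20, after 15 min compound preincubation at room temperature. Fluorescence change, last versus first of five reads.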
# PNC assembly inh: perinucleolar compartment assembly inhibition. PC3M PTB-GFP, PNC prevalence imaging, 16 h; active compounds read low. activity change (PNC), negative = inhibition, % at 10 µM. 140,000 compounds, 3.1% hits;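 active = readout at or below -70, meaning at least 70% loss of cells showing the perinucleolar compartment, a nuclear body marking cancer cells; inconclusive = readout between -30 and a set limit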;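 also: plate controls were DMSO wells for no effect and camptothecin positive control wells for full effect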
#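 Compounds are pinned in duplicate onto adhered PC3M cells stably expressing GFP-tagged PTB and incubated 16 h at 37 C. Cells are then fixed, nuclei stained with Hoechst, and PNC-positive cells counted.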
# ALDH1A1 inh: ALDH1A1 (human) enzyme inhibition | P00352 | Purified ALDH1A1, NADH fluorescence, propionaldehyde substrate | Potency, µM (top dose mostly 75.3 µM), inactives show at the top dose activity, negative = inhibition, usual class: inhibitors | 220,000 compounds, 7.3% hits;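 also: potency is read from the fitted curve at half-maximal effect; plate controls were no enzyme wells and a reference inhibitor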
# An asterisk follows results filed as active; ? = inconclusive; nt = not tested or not shown; [ ] = dose if it differs, or a comment. The list is not random: actives were taken first. Their share in the collection is about 11%. Unless noted, calls follow the shape of the dose curve; as a rule, active = well fitted inhibition curve with a large enough effect (not every such curve was filed as active); inconclusive = small, poorly fitted or top-dose-only effect, or another doubt; inactive = no such curve, though single readings can be large or run the other way. Unless noted, % is scaled to controls: 0 for no effect and ±100 for the full control effect.
SMILES,HPGD inh,PNC assembly inh,ALDH1A1 inh
O=C(O)CC(Cc1ccc(Cl)cc1)C(=O)NCc1ccccc1 (stereo unspecified),-10.3%,?,-0.4%
CCOC(=O)C1CCCN(Cc2sccc2C)C1 (stereo unspecified),2.8%,-12.0,?
O=C(NCc1ccccn1)c1cc(-c2ccccc2Cl)nc2ccccc12,-15.7%,-88.1*,-10.5%
COc1ccccc1N1CCN(CC(=O)Nc2cccc(F)c2)CC1,-3.8%,-15.2,3.3%
COc1cccc(/C=N/NC(=S)Nc2cccc(C(=O)O)c2)c1,nt,nt,31.6µM*
CC1(c2ccc(Cl)cc2Cl)OCC(Cn2ccnc2)O1 (stereo unspecified),-2.7%,14.4,?
Cc1nn(C(=O)c2cccnc2)c(C)c1Sc1ccc(Br)cc1,14.1µM*,-8.7,-4.5%
O=C(/C=C/Nc1ccccc1F)c1ccc(Br)cc1,-16.2%,-115.2*,3.2%
Cc1ccc(NC(=O)Cn2nnc(-c3ccccc3-n3cnnn3)n2)c(C)c1,nt,nt,-4.6%
CCOC(=O)Cc1csc(NC(=O)C(NC(=O)C2CCCCC2)C(C)C)n1 (stereo unspecified),nt,nt,4.7%
CCc1nnc(NC(=O)C2CCCN2S(=O)(=O)c2ccc(F)cc2)s1 (stereo unspecified),-0.9%,21.4,0.4%
CCOC(=O)C1=C(C)Nc2ccccc2N=C1NC(=O)C(c1ccccc1)c1ccccc1,nt,nt,0.141µM*
COc1ccc(CCNC(=O)CN(c2cc([N+](=O)[O-])ccc2OC)S(C)(=O)=O)cc1,nt,nt,10.0%
O=C(CN1CCOCC1)N1CCc2ccccc2C(c2ccccc2)C1 (stereo unspecified),-13.0%,24.2,14.1µM*
COc1cc(C(=S)N2CCC(C(N)=O)CC2)ccc1O,17.8µM*,-4.0,10µM*
Nc1nc(-c2cccnc2)nn1C(=O)c1ccc(F)cc1,nt,nt,8.2%
O=C1CC(N2CCN(c3ccc(C(=O)c4ccc(F)cc4)cc3)CC2)C(=O)N1 (stereo unspecified),-13.8%,-12.4,-5.1%
COc1ccc(/C=C/C(=O)Nc2c(C)nn(C)c2C)cc1COc1ccc(Cl)cc1Br,-14.2%,?,3.3%
CN(C)NC(=O)C12CCC(C)(C(=O)O1)C2(C)C (stereo unspecified),nt,nt,3.9%
O=C(NC1CCCCCC1)c1cc2n(n1)C(C(F)(F)F)CC(c1ccco1)N2 (stereo unspecified),-8.7%,7.4,-9.4%
Cc1cc2c(cc1C)/C(=C\C(N)=O)NC(C)(C)C2,-8.3%,-24.9,-1.0%
O=C1NC(=S)S/C1=C1\Sc2ccccc2N1CCCS(=O)(=O)O,25.1µM*,-6.5,25.1µM*
COc1ccc(C2NC(=S)NC(C)=C2C(=O)Nc2ccccn2)cc1 (stereo unspecified),nt,nt,14.1µM*
CCC(=O)NCCCCCCNC(=O)CC,3.8%,29.7,13.2%
CCCOC(=O)Nc1nnc(CCC)s1,-11.9%,29.7,9.4%
SMILES,HPGD inh,PNC assembly inh,ALDH1A1 inh
CCc1cc[n+](-c2nc3ccccc3nc2[N-]S(=O)(=O)c2ccc(Br)s2)cc1,1.2%,?,0.946µM*
COc1ccc(OC)c(CC(NC(C)=O)C(=O)NC2CCN(c3c(Cc4ccccc4)c(C)nc4ncnn34)CC2)c1 (stereo unspecified),-22.9%,-11.5,2.1%
Oc1ccc2ccccc2c1CN(Cc1c(O)ccc2ccccc12)C1CCCCC1,-3.3%,nt,?
CCn1cc(C(=O)Nc2ccc(C(=O)N3CCCC3)cc2)c(=O)c2ccc(C)nc21,3.98µM*,-6.1,11.1%
CCOC(=O)c1c(NC(=O)Nc2ccccc2)sc(C)c1C,-8.9%,?,-15.9%
CC(C)Oc1ccc(N2CC(C(=O)Nc3ccccc3F)CC2=O)cc1 (stereo unspecified),-11.3%,66.1,-3.6%
CCCCCc1nc2c(C#N)c(-c3ccc(Cl)cc3)ccn2n1,?,48.2,?
Cc1nn(CCC#N)c2nc(-c3ccccc3)cc(C(F)(F)F)c12,?,45.5,?
COc1ccc2c(c1)C(c1ccccc1OC)CC(=O)O2 (stereo unspecified),-8.8%,nt,?
Cc1cc(C)c(C#N)c(Nc2ccccc2)n1,-25.4%,-29.4,?
CCOc1ccc(OCC)c(NS(=O)(=O)c2ccc3c(c2)n(C)c(=O)c(=O)n3C)c1,-12.0%,?,-3.7%
Cc1ccc(NCc2ccncc2)c(Br)c1,nt,nt,8.4%
Cc1cc(C(=O)c2cnc(/N=C/N(C)C)s2)cc(C)c1O,-11.3%,9.9,-2.3%
CC1(C)CC(c2nc(-c3ccc([N+](=O)[O-])cc3)cs2)CCO1 (stereo unspecified),nt,nt,15.8µM*
Cc1ccc(-n2c(C)cc(=O)cc2C)c(C)c1,-6.4%,9.5,6.8%
c1ccc(CCn2cnc3ccccc32)cc1,nt,nt,14.9%
COC(=O)c1ccc(C2/C(=C(/O)c3ccc(OC(C)C)cc3)C(=O)C(=O)N2c2cc(C)on2)cc1 (stereo unspecified),-16.0%,-13.5,1.4%
Cc1ccc(C)c(NS(=O)(=O)c2ccc(OCC(=O)NCc3ccco3)cc2)c1,-9.1%,-89.9*,?
C=C1c2cccc(O)c2C(O)=C2C(=O)[C@]3(O)C(O)=C(C(N)=O)C(=O)C(N(C)C)C3C(O)C12 (stereo partly specified),15.8µM*,nt,7.4%
COc1ccc(CCNc2oc(COc3ccccc3F)nc2C#N)cc1,17.8µM*,?,?
COc1ccc(C(=O)N[C@H](C(=O)Nc2ccc(OC)nc2)C(C)C)cc1,-9.6%,-111.7*,3.2%
Cc1sc(NC(=S)NC(=O)c2ccc(C(C)(C)C)cc2)c(C#N)c1C,-14.9%,?,?
CCn1c(SCC(=O)N2c3ccccc3Sc3ccccc32)nc2c1c(=O)n(C)c(=O)n2C,-11.7%,27.9,11.2µM*
COc1ccc2[nH]c(-c3ccc(C)cc3)cc(=O)c2c1,?,36.8,?
Cc1ccc(Cn2nnc3c(=O)[nH]c(C4CCN(C(=O)Cc5cccs5)CC4)nc32)cc1,?,28.3,-4.3%
SMILES,HPGD inh,PNC assembly inh,ALDH1A1 inh
COc1ccccc1C1CCN(c2cc(O)ccc2[N+](=O)[O-])CC1,nt,nt,-2.2%
CC(C)(C)c1ccc(/C=N/Nc2ccc(C(=O)O)cc2)cc1,14.1µM*,23.3,3.6%
COc1ccccc1CNc1cc(-c2ccccc2C)ncn1,nt,nt,-4.8%
C=CCNC(=S)N1CCN(Cc2ccccc2)CC1,nt,nt,14.1µM*
C/C(=N/O)c1ccc2cc(Br)c3ccccc3c2c1,-3.5%,nt,-8.6%[13.5 µM]
CCOc1ccc(C2CC(=O)N(Nc3ccc([N+](=O)[O-])cc3[N+](=O)[O-])C2=O)cc1 (stereo unspecified),nt,nt,2.2%
COc1ccc(OC)c(CN2CCCC(CO)C2)c1 (stereo unspecified),-11.5%,63.2,15.6%
COc1ccc(NC(=O)Nc2cccc([N+](=O)[O-])c2)cc1Cl,-14.6%,?,?
O=C(c1cnccn1)N1CCN(S(=O)(=O)c2ccc3ccccc3c2)CC1,-9.3%,17.7,-5.2%
O=C(CCCCCN1C(=O)c2cccc3cccc(c23)C1=O)NO,-25.9%,nt,?
C/C(=N\Nc1ccc([N+](=O)[O-])cc1[N+](=O)[O-])C(C)(C)C(C(=O)O)C(=O)O,-21.1%,51.9,0.8%
O=C(OCn1nnc2ccccc2c1=O)c1ccc2ncsc2c1,25.1µM*,2.6,?
O=C(CN1C(=O)C2C3C=CC(C3)C2C1=O)N1CCc2ccccc2C1 (stereo unspecified),-9.6%,3.7,-7.1%
CC1CCN(C(=O)c2ccc(COc3ccccc3Cl)o2)CC1,15.8µM*,42.2,?
O=C(COC(=O)CCC(=O)c1ccc(F)cc1)Nc1ccc(N2CCOCC2)cc1,17.8µM*,-3.6,-10.2%
